Assay results from PubChem BioAssay (NCI).
Compounds without any hit were thinned out: in the full panel of roughly 83,000, 20% have a hit.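 Cells were grown in 96-well plates and exposed to the test compound at a single concentration for 48 hours; results are reported as percent growth, with values below 10 considered active.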 Unmarked numbers belong to inactive results. Activity calls are given as the source filed them.

Experiments:
Assay in all cases: NCI-60 one-dose screen, 48 h (100 = growth as untreated, 0 = no growth, -100 = all killed)
Details in all cases: 10 µM unless noted
[1] = system: K-562 leukemia
[2] = system: MALME-3M melanoma
[3] = system: MDA-MB-231 breast
[4] = system: RXF 393 renal
[5] = system: SF-268 CNS
[6] = system: SF-295 CNS
[7] = system: SF-539 CNS
[8] = system: UACC-257 melanoma
[9] = system: M14 melanoma
[10] = system: HCT-15 colon
[11] = system: HT29 colon
[12] = system: SNB-75 CNS
[13] = system: SNB-19 CNS
[14] = system: U251 CNS
[15] = system: PC-3 prostate
[16] = system: SK-MEL-5 melanoma
[17] = system: UACC-62 melanoma
[18] = system: LOX IMVI melanoma
[19] = system: SK-MEL-28 melanoma
[20] = system: SK-MEL-2 melanoma

| Structure (SMILES) | growth [1] | growth [2] | growth [3] | growth [4] | growth [5] | growth [6] | growth [7] | growth [8] | growth [9] | growth [10] | growth [11] | growth [12] | growth [13] | growth [14] | growth [15] | growth [16] | growth [17] | growth [18] | growth [19] | growth [20] |
| --- | --- | --- | --- | --- | --- | --- | --- | --- | --- | --- | --- | --- | --- | --- | --- | --- | --- | --- | --- | --- |
| CC(C)(C)Nc1nc2c(OCCc3ccccc3)cccn2c1-c1ccc(O)cc1 | 17.4% | 62.5% | 79.6% | 21.2% | 91.3% | 36% | 72.9% | 97.9% | 63.1% | 2.12% (active) | 14.8% | 124% | 68.3% | 53.1% | 28.8% | 50.6% | 70.4% | 34.9% | 66% | 85.1% |
| CN1CCN(Cc2ccc(NC(=O)c3cncc(C#Cc4cnc5ccc(N6CCSCC6)nn45)c3)cc2C(F)(F)F)CC1 | -16.2% (active) | -62.6% (active) | -38.4% (active) | -87.3% (active) | -52.9% (active) | -36.2% (active) | -94.2% (active) | 31.1% | -81.6% (active) | -38.9% (active) | -50.1% (active) | -67.4% (active) | -12.6% (active) | -91.6% (active) | 1.39% (active) | 7.81% (active) | -30.5% (active) | -89.8% (active) | -48.1% (active) | -89.1% (active) |
| CCCC(=O)NC(c1ccc(N(CC)CC)cc1)c1cc(C)c2cccnc2c1O (stereo not given) | 14.6% | 16% | 43.9% | 43.1% | 27.6% | 17.6% | 11.3% | 24.9% | -33% (active) | 29.5% | 36.4% | 60.4% | 25.1% | 25.6% | 39.3% | -19.8% (active) | 8.31% (active) |  | 29.6% |  |
| CC(=O)Oc1ccccc1C(=O)Nc1ccc(C(=O)/C=C/c2ccncc2)cc1 | 6.54% (active) | 86.6% | 33.6% | -4.73% (active) | 85.5% | 49.5% | 4.63% (active) | 92.4% | 30.3% | -23.9% (active) | 5.38% (active) | 48.4% | 76% | 21.1% | 70.4% | 74% | 50.3% | -73.6% (active) | 55.8% | 108% |
| O=C1Nc2cc(Cl)ccc2/C1=C\c1ccc(OCc2ccc(Br)cc2F)cc1 | 3.55% (active) | -66.9% (active) | -2.27% (active) | -67.3% (active) | -11.9% (active) | -83.2% (active) | -87.9% (active) | 8.13% (active) | -43.9% (active) | 6.12% (active) | 0.627% (active) | -72.8% (active) | -41.3% (active) | -68.5% (active) | -57.1% (active) | -12.1% (active) | -74.3% (active) | -92.8% (active) | -63% (active) | -42.8% (active) |
| Cc1nc2cnc(N)c(C#Cc3cncc(C(=O)Nc4ccc(Cl)c(C(F)(F)F)c4)c3)c2nc1C | -15% (active) | 39.9% | 7.63% (active) | -18% (active) | 52.6% | 88.5% | -12.9% (active) | 77.7% | 29.9% | 52.6% | 31.5% | 44.6% | 90% | 77.4% | 85.3% | 86.9% | 39.7% |  | 44.4% | 14.4% |
| CSCCC(C(=O)O)N1C(=O)/C(=C/c2ccc(O)c(O)c2)SC1=S (stereo not given) | 109% | 101% | 97.1% | 125% | 97.6% | 96.5% | 95.7% | 104% | 101% | 100% | 105% | 93.6% | 97.9% | 93.4% | 99.2% | 99.9% | 93.7% |  | 99.5% |  |
